Source: the supplement of paper PMC11732987, “Enantioselective OTUD7B fragment discovery through chemoproteomics screening and high-throughput optimisation” (Communications Chemistry, 2025)

Columns and labels:
Assay in all cases: log2 ratio of Biotin-Ahx-Ub-VS probe labelling (fragment/DMSO); higher = less target engagement (more negative = stronger competition), active = hit call of the paper (q ≤ 0.05, log2 ratio ≤ -1)
Conditions in all cases: compound concentration: 200 uM; treatment time: 3 h
USP19 = biological target: T1, USP19 (UniProt O94966)
T1 sequence (whole entry): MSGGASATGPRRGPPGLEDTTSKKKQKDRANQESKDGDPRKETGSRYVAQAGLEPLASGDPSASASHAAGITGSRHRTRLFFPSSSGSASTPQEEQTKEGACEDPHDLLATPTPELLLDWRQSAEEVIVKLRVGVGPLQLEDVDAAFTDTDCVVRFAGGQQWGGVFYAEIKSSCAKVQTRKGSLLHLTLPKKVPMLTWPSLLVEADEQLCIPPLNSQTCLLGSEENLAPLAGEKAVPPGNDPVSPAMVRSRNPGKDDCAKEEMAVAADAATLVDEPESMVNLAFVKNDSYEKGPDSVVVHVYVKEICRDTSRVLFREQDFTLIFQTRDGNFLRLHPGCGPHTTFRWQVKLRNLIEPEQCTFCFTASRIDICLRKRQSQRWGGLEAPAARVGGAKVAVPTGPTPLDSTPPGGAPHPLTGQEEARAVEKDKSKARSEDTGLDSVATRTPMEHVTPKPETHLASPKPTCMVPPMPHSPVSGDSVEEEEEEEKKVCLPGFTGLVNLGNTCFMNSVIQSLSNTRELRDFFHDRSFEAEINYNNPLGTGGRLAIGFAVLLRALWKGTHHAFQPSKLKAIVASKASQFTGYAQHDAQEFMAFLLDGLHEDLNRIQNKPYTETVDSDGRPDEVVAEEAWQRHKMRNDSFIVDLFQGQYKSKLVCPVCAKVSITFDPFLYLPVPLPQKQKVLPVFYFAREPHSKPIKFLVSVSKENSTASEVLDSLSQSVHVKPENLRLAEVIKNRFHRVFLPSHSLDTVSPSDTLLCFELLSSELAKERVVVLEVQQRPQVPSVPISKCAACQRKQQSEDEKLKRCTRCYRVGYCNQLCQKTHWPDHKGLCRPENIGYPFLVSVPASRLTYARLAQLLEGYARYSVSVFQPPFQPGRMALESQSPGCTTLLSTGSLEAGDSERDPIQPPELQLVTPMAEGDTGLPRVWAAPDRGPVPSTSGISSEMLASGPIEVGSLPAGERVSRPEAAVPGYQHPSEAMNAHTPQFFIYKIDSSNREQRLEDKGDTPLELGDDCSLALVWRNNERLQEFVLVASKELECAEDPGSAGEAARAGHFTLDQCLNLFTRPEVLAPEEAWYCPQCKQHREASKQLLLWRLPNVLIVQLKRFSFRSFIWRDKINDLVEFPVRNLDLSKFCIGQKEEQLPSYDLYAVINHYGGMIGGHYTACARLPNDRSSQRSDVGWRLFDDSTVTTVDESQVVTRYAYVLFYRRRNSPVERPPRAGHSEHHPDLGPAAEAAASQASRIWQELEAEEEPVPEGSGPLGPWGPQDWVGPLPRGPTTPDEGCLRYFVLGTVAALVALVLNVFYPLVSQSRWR
Procedure, shortened: (§1)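 HEK293T lysate, 495 µg per sample in Tris/CHAPS/IGEPAL buffer with protease inhibitors, was treated in triplicate with fragment at 200 µM or vehicle for 3 h and then with Biotin-Ahx-Ub-VS at 0.5 µM final for 1 h. Labelled DUBs were NeutrAvidin-enriched, digested with LysC and trypsin, and run by diaPASEF LC-MS/MS. Spectronaut label-free quantities were global-median-normalised, and values are average log2 fragment/vehicle ratios by unpaired t-test on proteins with ≥2 unique peptides.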

USP22 = biological target: T2, USP22 (UniProt Q9UPT9)
T2 sequence (whole entry): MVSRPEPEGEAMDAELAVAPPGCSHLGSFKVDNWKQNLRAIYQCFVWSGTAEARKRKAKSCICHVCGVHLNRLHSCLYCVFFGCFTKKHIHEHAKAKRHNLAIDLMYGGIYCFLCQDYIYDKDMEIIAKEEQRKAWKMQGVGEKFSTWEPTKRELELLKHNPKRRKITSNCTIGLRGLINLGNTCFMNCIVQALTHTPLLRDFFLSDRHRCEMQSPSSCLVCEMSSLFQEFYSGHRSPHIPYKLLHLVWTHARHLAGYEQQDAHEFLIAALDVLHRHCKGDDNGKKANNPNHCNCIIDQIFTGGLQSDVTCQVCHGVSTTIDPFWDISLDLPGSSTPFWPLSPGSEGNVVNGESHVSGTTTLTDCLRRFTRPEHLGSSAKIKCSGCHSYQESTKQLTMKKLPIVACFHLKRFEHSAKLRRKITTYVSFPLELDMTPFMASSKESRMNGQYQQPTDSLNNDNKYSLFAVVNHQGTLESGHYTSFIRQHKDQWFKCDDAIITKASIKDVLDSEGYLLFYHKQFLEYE
Procedure, shortened: as §1

USP24 = USP24 (UniProt Q9UPU5)
Chain of USP24 (Q9UPU5 whole entry): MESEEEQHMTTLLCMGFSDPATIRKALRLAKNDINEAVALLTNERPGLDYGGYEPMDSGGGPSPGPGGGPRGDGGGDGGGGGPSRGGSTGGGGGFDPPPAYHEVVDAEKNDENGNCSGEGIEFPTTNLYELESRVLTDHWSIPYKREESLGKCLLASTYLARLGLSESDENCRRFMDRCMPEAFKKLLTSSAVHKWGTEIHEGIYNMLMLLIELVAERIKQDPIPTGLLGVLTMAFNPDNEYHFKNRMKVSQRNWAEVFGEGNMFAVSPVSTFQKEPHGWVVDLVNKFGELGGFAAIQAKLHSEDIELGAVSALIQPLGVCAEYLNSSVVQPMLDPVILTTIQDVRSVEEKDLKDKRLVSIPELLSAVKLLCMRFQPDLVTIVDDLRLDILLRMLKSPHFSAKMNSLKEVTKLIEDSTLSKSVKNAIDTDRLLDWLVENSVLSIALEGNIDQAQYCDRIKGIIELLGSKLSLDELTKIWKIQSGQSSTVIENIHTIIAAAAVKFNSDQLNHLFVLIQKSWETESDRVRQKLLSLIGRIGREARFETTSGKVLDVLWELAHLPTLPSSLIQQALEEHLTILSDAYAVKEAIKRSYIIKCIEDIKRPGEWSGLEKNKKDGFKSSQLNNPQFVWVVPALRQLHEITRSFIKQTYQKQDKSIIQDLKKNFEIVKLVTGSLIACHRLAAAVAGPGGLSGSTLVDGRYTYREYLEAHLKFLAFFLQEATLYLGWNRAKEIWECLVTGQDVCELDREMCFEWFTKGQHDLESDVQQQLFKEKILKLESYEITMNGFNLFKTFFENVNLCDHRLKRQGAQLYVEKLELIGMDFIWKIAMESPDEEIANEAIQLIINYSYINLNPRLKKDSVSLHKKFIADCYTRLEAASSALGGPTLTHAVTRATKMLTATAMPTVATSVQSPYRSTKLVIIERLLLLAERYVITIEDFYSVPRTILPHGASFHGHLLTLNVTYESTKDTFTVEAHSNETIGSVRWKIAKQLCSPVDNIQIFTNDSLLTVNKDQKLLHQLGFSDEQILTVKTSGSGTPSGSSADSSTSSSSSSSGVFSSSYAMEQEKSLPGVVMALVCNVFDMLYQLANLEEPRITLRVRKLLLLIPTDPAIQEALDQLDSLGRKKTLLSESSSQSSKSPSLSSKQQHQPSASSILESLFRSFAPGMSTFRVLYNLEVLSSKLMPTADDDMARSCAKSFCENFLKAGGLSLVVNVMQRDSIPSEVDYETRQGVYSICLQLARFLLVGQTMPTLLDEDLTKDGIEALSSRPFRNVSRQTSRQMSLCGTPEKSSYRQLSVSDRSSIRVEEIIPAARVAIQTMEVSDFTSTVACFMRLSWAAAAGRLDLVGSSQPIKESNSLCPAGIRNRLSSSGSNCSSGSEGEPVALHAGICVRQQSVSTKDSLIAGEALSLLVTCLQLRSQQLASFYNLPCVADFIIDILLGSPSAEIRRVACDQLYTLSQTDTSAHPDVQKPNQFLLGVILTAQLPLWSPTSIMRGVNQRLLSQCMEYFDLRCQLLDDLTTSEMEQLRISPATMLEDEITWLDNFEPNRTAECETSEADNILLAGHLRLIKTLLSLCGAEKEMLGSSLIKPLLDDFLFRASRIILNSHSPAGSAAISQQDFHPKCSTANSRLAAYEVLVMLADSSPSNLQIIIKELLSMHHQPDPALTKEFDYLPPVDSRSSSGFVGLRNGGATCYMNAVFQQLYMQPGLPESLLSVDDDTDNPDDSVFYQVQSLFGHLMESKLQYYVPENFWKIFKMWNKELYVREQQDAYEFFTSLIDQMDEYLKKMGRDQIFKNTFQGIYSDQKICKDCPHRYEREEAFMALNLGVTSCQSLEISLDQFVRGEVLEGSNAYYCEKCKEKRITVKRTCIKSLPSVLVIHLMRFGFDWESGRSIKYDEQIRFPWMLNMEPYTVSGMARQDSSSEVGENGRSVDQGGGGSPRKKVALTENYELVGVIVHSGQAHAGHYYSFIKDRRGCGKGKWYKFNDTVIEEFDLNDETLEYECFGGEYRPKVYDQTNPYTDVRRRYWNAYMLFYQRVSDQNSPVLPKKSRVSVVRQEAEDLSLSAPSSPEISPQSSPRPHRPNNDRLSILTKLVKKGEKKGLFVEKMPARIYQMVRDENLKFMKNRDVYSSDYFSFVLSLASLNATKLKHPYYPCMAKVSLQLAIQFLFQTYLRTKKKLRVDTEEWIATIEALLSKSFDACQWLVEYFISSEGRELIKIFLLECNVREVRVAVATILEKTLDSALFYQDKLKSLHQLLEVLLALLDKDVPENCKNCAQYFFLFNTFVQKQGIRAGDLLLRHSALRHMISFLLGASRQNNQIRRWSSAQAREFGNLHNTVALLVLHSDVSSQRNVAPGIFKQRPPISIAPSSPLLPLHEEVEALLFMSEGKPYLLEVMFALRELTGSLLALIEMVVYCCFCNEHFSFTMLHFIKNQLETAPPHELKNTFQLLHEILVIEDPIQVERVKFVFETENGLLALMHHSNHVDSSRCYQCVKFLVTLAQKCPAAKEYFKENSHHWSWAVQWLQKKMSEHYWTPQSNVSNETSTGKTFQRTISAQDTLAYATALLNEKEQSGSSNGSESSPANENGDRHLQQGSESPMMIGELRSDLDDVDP
Procedure, shortened: as §1

USP25 = biological target: T3, USP25 (UniProt Q9UHP3)
T3 sequence (whole entry): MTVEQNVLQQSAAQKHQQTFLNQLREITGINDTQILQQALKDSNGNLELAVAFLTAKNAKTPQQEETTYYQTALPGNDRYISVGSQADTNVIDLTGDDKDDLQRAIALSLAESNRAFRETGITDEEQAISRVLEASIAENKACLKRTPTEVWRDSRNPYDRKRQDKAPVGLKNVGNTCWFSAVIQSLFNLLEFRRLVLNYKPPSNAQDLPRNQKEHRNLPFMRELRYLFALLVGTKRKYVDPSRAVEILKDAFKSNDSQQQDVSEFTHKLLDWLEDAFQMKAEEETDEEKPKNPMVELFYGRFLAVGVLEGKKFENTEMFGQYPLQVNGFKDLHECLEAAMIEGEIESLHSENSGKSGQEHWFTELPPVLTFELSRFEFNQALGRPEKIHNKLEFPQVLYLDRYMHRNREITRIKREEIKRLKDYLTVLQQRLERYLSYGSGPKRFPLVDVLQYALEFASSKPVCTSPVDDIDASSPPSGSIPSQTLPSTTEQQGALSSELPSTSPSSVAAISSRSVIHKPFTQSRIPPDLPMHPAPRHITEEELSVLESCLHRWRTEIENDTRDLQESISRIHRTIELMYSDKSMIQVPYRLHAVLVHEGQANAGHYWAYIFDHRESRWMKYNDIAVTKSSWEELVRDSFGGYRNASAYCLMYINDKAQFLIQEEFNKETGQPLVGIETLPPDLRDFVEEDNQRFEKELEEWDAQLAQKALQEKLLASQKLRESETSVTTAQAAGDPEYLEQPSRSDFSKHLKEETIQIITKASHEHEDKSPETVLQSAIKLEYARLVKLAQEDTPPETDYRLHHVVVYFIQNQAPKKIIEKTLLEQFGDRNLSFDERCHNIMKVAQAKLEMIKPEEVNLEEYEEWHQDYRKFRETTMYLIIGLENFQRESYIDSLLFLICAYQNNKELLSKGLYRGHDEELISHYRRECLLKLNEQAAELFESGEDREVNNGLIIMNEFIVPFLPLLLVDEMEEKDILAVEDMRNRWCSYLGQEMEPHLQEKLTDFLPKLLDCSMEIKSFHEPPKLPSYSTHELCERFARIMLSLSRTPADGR
Procedure, shortened: as §1

USP28 = biological target: T4, USP28 (UniProt Q96RU2)
T4 sequence (whole entry): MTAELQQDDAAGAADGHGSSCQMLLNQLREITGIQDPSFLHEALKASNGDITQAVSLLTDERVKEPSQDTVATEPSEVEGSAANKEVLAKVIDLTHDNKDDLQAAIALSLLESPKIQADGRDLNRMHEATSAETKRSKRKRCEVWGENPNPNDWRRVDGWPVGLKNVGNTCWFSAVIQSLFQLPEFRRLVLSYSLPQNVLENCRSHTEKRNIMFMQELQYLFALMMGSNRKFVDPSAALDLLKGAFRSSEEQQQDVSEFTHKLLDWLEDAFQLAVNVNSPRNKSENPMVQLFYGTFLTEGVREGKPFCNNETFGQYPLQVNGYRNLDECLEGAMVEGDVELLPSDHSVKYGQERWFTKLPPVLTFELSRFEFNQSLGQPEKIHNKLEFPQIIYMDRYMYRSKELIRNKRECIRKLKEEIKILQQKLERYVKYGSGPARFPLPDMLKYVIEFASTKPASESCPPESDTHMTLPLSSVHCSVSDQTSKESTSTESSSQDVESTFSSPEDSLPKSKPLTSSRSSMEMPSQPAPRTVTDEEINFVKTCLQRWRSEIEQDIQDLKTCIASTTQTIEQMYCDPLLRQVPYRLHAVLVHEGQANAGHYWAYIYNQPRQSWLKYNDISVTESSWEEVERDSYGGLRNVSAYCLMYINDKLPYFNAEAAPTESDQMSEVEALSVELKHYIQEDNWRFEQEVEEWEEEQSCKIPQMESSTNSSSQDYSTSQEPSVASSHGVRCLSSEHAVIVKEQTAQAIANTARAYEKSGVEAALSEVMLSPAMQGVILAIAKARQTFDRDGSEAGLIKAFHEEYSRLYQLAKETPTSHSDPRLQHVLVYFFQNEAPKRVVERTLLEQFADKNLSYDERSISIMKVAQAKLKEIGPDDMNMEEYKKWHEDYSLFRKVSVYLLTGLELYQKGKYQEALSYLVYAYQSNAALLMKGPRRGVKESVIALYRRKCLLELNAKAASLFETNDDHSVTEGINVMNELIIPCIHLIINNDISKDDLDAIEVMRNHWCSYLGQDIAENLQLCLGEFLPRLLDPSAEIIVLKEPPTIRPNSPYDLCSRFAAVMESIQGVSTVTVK
Procedure, shortened: as §1

Measured: log2 ratio of Biotin-Ahx-Ub-VS probe labelling

CC(C)n1nccc1NC(=O)CCl
inactive: USP19 -0.0967 | USP22 0.134 | USP24 -0.207 | USP25 -0.514 | USP28 -0.651
